# Shiga inhibitor: A qHTS for Small Molecule Inhibitors of Shiga Toxin. inhibition, % at 38.7 µM. 290,000 compounds, 9.2% hits. Vero cells, Shiga toxin protein synthesis inhibition reporter; in the data active = inhibition mostly above about 28%, no sharp cut-off; inactive = mostly below about 43%; also: 0% is about no effect
# CHX counter: Cycloheximide Counterscreen for Small Molecule Inhibitors of Shiga Toxin. cell reporter, cycloheximide protein synthesis inhibition counterscreen. max response, %. 300,000 compounds, 12% hits; in the data active = max response mostly above about 13%, no sharp cut-off; inactive = mostly below about 14%; also: read at 38.3 µM for the half of the compounds with a filed dose; 0% is about no effect
# SARS PLP yeast: qHTS of Yeast-based Assay for SARS-CoV PLP; S. cerevisiae expressing SARS-CoV PLpro, growth rescue; Potency, µM (series often up to 32.9 µM), for the others: top-dose activity, positive = growth rescue, actives largely listed as activators; 330,000 compounds, 0.19% hits; AID 485353, 2010; also: potency is read from the fitted curve at half-maximal effect; 0% is about no effect; nearly all actives have a fitted effect of over 55% in size
# Pf growth 96h: Primary qHTS for delayed death inhibitors of the malarial parasite plastid, 96 hour incubation | Potency, µM (doses to about 28.7 µM), without a hit: at the highest dose activity change, negative = inhibition, hits mostly inhibitors | P. falciparum luciferase reporter growth, 96 h | 320,000 compounds, 6.9% hits; active = well fitted inhibition curve with a large enough effect; inconclusive = small, poorly fitted or top-dose-only effect, or another doubt; inactive = no such curve, though single readings can be large or run the other way; also: potency is read from the fitted curve at half-maximal effect; % is scaled to controls: 0 for no effect and ±100 for the full control effect
#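 P. falciparum expressing integrated firefly luciferase grown in erythrocytes (2% hematocrit, 0.05% parasitemia final) with compounds for 96 hours at 37 C, 5% CO2. Growth inhibition read as loss of luminescence after adding luciferase detection reagent.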
# NS1 inh: qHTS Assay for Inhibitors of Influenza NS1 Protein Function; Potency, µM (doses to about 46.1 µM), for inactives: at the top dose activity, positive = more growth; 270,000 compounds, 0.4% hits; AID 2326, 2010; also: potency is read from the fitted curve at half-maximal effect; actives are rising curves; nearly all actives have a fitted effect of over 50% in size
#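 In this qHTS, NS1 from influenza A is expressed in budding yeast, where it slows growth. Cells are switched from glucose to 2% galactose medium (pH 6.0, -URA), treated with compound, and growth recovery is read at OD600.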
# Pf growth 48h: Primary qHTS for delayed death inhibitors of the malarial parasite plastid, 48 hour incubation. 310,000 compounds, 5.9% hits. AID 504832, 2011. P. falciparum luciferase growth in erythrocytes, 48 h. Potency, µM (titrated, usually from 28.7 µM), without a hit: at the top dose activity change, negative = inhibition, most hits filed as inhibitors; active = well fitted inhibition curve with a large enough effect; inconclusive = small, poorly fitted or top-dose-only effect, or another doubt; inactive = no such curve, though single readings can be large or run the other way; also: potency is read from the fitted curve at half-maximal effect; % is scaled to controls: 0 for no effect and ±100 for the full control effect
#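 Read-out is firefly luciferase luminescence from an integrated reporter in P. falciparum, so falling signal marks reduced parasite growth. Infected erythrocytes were at 2% hematocrit and 0.1% parasitemia (final) in Albumax-supplemented RPMI 1640.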
# Numbers without * were called inactive; ? = inconclusive; / = not tested or not shown; + = active, no number; ! = a repeat was not active; [ ] = another dose, or the depositor's remark. Only some compounds are listed: those with a hit (about 21% of all), similar ones and a draw of the others. Unless noted, calls follow the shape of the full dose curve.
SMILES,Shiga inhibitor,CHX counter,SARS PLP yeast,Pf growth 96h,NS1 inh,Pf growth 48h
CC(=O)NC(c1ccco1)c1cc(Br)c2cccnc2c1O (stereo not given),/,/,-4%,?,/,?
Cc1ccc(NC(=S)NC(=O)C2CCCC2)cc1C,91*,50*,-2%,?,5%,20%
CCCC(C(=O)NCc1ccco1)N(C(=O)CNS(=O)(=O)c1ccccc1)c1ccccc1OC (stereo not given),35,1,6%,?,-49%,10µM*
CN(C)S(=O)(=O)c1ccc(C(=O)OCC(=O)Nc2ccc3c(c2)OCO3)cc1,/,/,1%,32%,/,?
NS(=O)(=O)c1cccc(NC(=O)CSc2nc3ccccc3c(=O)n2CCCN2CCOCC2)c1,1,7,2%,-27%,14%,-5%
O=C(CSc1nc2ccccc2[nH]1)Nc1c(F)cccc1F,10,8,0%,57%,-11%,37%
CC(C)CCN1CC(=O)N2[C@@H](Cc3c([nH]c4ccccc34)C2(C)C)C1=O,-7,-2,-2%,?,0%,?
CN(C)[C@H]1C(=O)C(C(=O)NCN2CCCC2)=C(O)[C@]2(O)C(=O)C3=C(O)c4c(O)cccc4[C@](C)(O)[C@H]3C[C@H]12,/,/,/,?,18%,-16%
CN(C1CCCCC1)C(CNS(=O)(=O)c1ccccc1)c1ccccc1 (stereo not given),-6,4,-1%,?,-10%,?
CCCN(C(=O)COC(=O)CCOc1ccc(C)cc1)c1c(N)n(Cc2ccccc2)c(=O)[nH]c1=O,/,/,-4%,8%,/,0%
COC(=O)c1ccc(/C=N\N2CCN(Cc3ccc(C)cc3)CC2)cc1,-12,-6,5%,15%,-1%,0%
O=C(Cc1ccc(S(=O)(=O)N2CCOCC2)s1)N(Cc1ccccc1)c1ccccc1,/,/,-1%,2.3µM*,/,9.3µM*
COc1cc(OC)cc(C(=O)NC(C(=O)N2CCc3ccccc3C2)C(C)C)c1 (stereo not given),-7,-4,-5%,?,-15%,?
O=C(COC(=O)C1CC(=O)N(Cc2ccco2)C1)c1ccc(OC(=O)c2ccccc2)cc1 (stereo not given),72*,33*,-17%,?,-11%,-24%
COc1cc(C(Nc2ccc(S(=O)(=O)N3CCC(C)CC3)cc2)C(=O)NCC2CCCO2)cc(OC)c1OC (stereo not given),-10,-4,-1%,?,3%,13µM*
COc1ccc(Oc2nccc(OC)c2C#N)cc1,7,20*,6%,43%,1%,39%
C[C@H]1c2cccc(O)c2C(=O)C2C(=O)C3(O)C(=O)C(C(N)=O)C(=O)[C@@H](N(C)C)[C@@H]3[C@@H](O)[C@@H]21 (stereo not given in full),/,/,13%,/,/,/
CCCc1nnc(SCC(=O)Nc2cccc(C(F)(F)F)c2)o1,3,-6,-7%,13%,-11%,28%
O=C(N/N=C/c1cccc([N+](=O)[O-])c1O)c1cccs1,+,38*,?,69%,-24%,?
COc1ccc(CC(=O)Nc2nc3ccccc3[nH]2)cc1,-7,6,-1%,-3%,10%,?
O=C(Nc1ccccc1)c1cccc(N2C(=O)C3C4C=CC(C5CC45)C3C2=O)c1 (stereo not given),8,3,-2%,?,12%,-20%
COc1ccc(-c2cc(C(=O)N3CCCCC3)no2)cc1OC,77*,39*,-1%,-4%,-4%,105%
c1ccn(-c2ncnc3sc4c(c23)CCCC4)c1,-28,7,3%,?,-14%,/
COC(=O)N/N=C/c1c(C)c(C(=O)c2ccc(F)cc2)n2ccccc12,-11,-3,6%,?,10%,-20%
CC(/C=N/NC(=O)Cc1cccs1)=C\c1ccccc1,42*,60*,-14%,88%,-1%,77%
SMILES,Shiga inhibitor,CHX counter,SARS PLP yeast,Pf growth 96h,NS1 inh,Pf growth 48h
O=C(NCc1ccccc1)C12CN(Cc3ccccc3)CC1C(c1ccc([N+](=O)[O-])cc1)=NO2 (stereo not given),-6,-3,-4%,?,0%,12µM*
CCCCC(=O)N1CCN(c2nc3ccc(Br)cc3s2)CC1,45*,26*,-13%,18%,-21%,48%
CNS(=O)(=O)c1ccc(N=Cc2c(O)n(-c3ccccc3)c(=O)[nH]c2=O)cc1,3,-3,13%,0%,/,15%
O=CN1CCN(c2c([N+](=O)[O-])c(=O)oc3ccccc23)CC1,17,4,0%,?,0%,0%
CNC(=O)NC(=O)COc1ccc2oc3c(c2c1)CCCC3,58*,22*,-8%,20%,-42%,49%
CCOC(=O)Cn1c(=O)oc2cc(S(=O)(=O)N3CCn4c3nc3ccccc34)ccc21,7,-2,1%,15µM*,-55%,-11%
COc1ccccc1CNC(=O)C1CC(c2ccccc2[N+](=O)[O-])=NO1 (stereo not given),96*,41*,-6%,11%,-9%,35%
CCOP(=O)(OCC)c1nc(/C=C/c2ccccc2)oc1NCc1ccc(OC)cc1,16,3,-14%,?,16%,/
O=S(=O)(c1cccc2nsnc12)N1CCc2ccccc21,74,38,0%,-27%,-33%,89%
COc1ccc(NC(C)C(=O)Nc2cc(C(F)(F)F)ccc2N2CCOCC2)c(OC)c1 (stereo not given),15,2,-28%,0.046µM*,4%,0.12µM*
Cc1ccc(NC(=O)CSCc2ccco2)cc1,105*,23*,-1%,17%,/,69%
CCOc1ccc(CN(C)C(=O)CCl)cc1,9,4,2%,12%[5.75 µM],/,6.6µM*
CCN(c1ccccc1)S(=O)(=O)c1ccc(C(=O)Nc2cccc(C)n2)cc1,/,/,3%,?,/,9.3µM*
COc1cc(S(=O)(=O)n2nc(C)cc2C)c(OC)cc1Cl,-3,-1,-7%,?,-3%,/
O=C(Nc1ccc(NC(=O)c2ccc3c(c2)OCCO3)cc1)c1ccccc1,23,8,-1%,30%,2%,16%
CCN(CC)C(=O)C1CCCN(c2ccc([N+](=O)[O-])cc2)C1 (stereo not given),6,2,0%,1.7µM*,-3%,3%
Cc1ccc2nc(SCC(=O)c3c(C)[nH]c4ccccc34)[nH]c2c1,33,21*,6%,-18%,?,39%
COc1ccccc1N(C(=O)CNS(=O)(=O)c1ccccc1)C(C(=O)NCc1ccco1)C(C)C (stereo not given),-14,2,5%,5.2µM*,-7%,?
O=[N+]([O-])c1cccc(OCc2cn3cccnc3n2)c1,14,20*,0%,?,/,28%
CC(C)(C)OC(=O)N/N=C\c1ccc(OC(=O)c2cccs2)cc1,97*,15,4%,12µM*,-24%,3%
COc1ccnc(Oc2cc(Cl)cc(Cl)c2)c1C#N,-14,2,-2%,19%,-2%,4%
CCN(CC)c1ccc(N=Cc2c(O)n(-c3ccc(OC)cc3)c(=O)[nH]c2=O)cc1,-11,-1,-1%,10µM*,0%,/
COc1ccc(NC(=O)CN(C)C(=O)CCCSc2nc3ccccc3[nH]2)cc1,/,/,-6%,-5%,/,?
OCCN1CCN(CCCN2c3ccccc3Sc3ccc(C(F)(F)F)cc32)CC1,-25,-7,0%,1.9µM*,6%,5.2µM*

# Assay outcomes: PubChem BioAssay, National Center for Advancing Translational Sciences (NCATS)
